The list is not random: actives were taken first. Their share in the collection is about 3.2%.
PAX8 inh HTS = inhibitors of PAX8-driven TPO luciferase reporter, primary screen, RMG-I cells, single concentration. AID 652154, 2013. inhibition, % at 12.6 µM. hit rate 1.2% among 360,000. SteadyGlo, 24 h;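 active = mean replicate inhibition at least 60% with every replicate also reaching 60%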;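 note: luciferase light reporting Pax8 driven TPO promoter activity; plate controls were median of neutral control wells for no effect and mitoxantrone controls for full effect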
EWS-Fli inh = EWS/Fli-driven NR0B1 reporter inhibitors, primary screen, A673 cells, NR0B1 luciferase, luminescence, MLPCN library; viability-normalised; inhibition, % at 12.6 µM; hit rate 0.67% among 350,000;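 active = mean inhibition of at least 50% after viability correction, with every replicate also passing that limit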;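 note: firefly luciferase signal divided by Alamar Blue viability fluorescence both relative to DMSO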
LGR2 inh = inhibitors of bursicon-induced LGR2 CRE-luciferase signal, primary screen, cell-based, HEK293, CRE-luciferase reporter, bursicon stimulation. Drosophila bursicon receptor LGR2 (rickets). bursicon-stimulated, 4 h. inhibition, % at 9.99 µM. hit rate 0.35% among 380,000;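 active = drop in luminescence signal, shown as inhibition above about 50% in the replicate tests, limit read from the data, passing the limit was not always enough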;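 note: agonist challenge used bursicon conditioned medium at about half maximal strength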
TWEAK-Fn14 inh = inhibitors of TWEAK-Fn14 signaling, primary screen, luciferase reporter cells, uHTS; TWEAK-stimulated Fn14 reporter cells, luciferase luminescence, 8 h; hit rate 2% among 360,000; inhibition, % at 10 µM; in the data active = inhibition above about 50%
TROY NFkB inh = inhibitors of TROY-driven NF-kB signaling, primary screen, Q293 LMP1-TROYcd cells, NF-kB luciferase, uHTS | AID 1347056, 2019 | inhibition, % at 10 µM | Q293 LMP1-TROYcd NF-kB luciferase reporter, 4 h | hit rate 0.98% among 360,000;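 active = compounds whose plate-normalised and pattern-corrected inhibition of the luciferase reporter signal at the single screening dose is 50% or more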
EBV LMP1 NFkB = EBV LMP1-driven NF-kappaB luciferase reporter inhibitors, primary screen, cell-based, luminescence, single point; LMP1-induced NF-kappaB luciferase reporter cells; hit rate 0.69% among 350,000; AID 504558, 2011; inhibition, % at 12.5 µM; in the data active = inhibition above about 41%;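 note: 0% = neutral control wells and 100% = reference inhibitor control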
* hit, by the source's call.

Screening O=[N+]([O-])c1ccc(C(=S)N2CCN(Cc3ccccc3)CC2)cc1 returned LGR2 inh -18, TWEAK-Fn14 inh 12, TROY NFkB inh 0 and EBV LMP1 NFkB 1.
Screening O=C(c1cnccn1)N1CC[C@@H]2[C@@H](CO)Nc3ccc(-c4cccc(F)c4)cc3[C@@H]21 returned PAX8 inh HTS -6, EWS-Fli inh 2 and LGR2 inh 17.
For C/C=C/c1ccc2c(c1)O[C@H](CN(C)C(=O)Cc1ccncc1)[C@H](C)CN([C@H](C)CO)S2(=O)=O the results were PAX8 inh HTS 19, EWS-Fli inh 5 and LGR2 inh -10.
CCOC(=O)CSc1nc2cc3c(cc2cc1C#N)OCCO3 was read as PAX8 inh HTS -92, EWS-Fli inh -86, LGR2 inh -52, TWEAK-Fn14 inh 26, TROY NFkB inh 57* and EBV LMP1 NFkB -69.
For Cc1cccc(CCNc2nc3ccc(C)cc3n3cnnc23)c1 the results were PAX8 inh HTS -147, EWS-Fli inh -80, LGR2 inh -59, TWEAK-Fn14 inh 74*, TROY NFkB inh 73* and EBV LMP1 NFkB -3.
For COc1ccc(N/N=C/c2c(C(=O)O)ccc3ccccc23)cc1 the results were PAX8 inh HTS 62*, EWS-Fli inh -20, LGR2 inh -11, TWEAK-Fn14 inh 22, TROY NFkB inh 13 and EBV LMP1 NFkB 69*.
ON=Cc1ccnc2ccccc12 was read as PAX8 inh HTS -13, EWS-Fli inh -8, LGR2 inh 0, TWEAK-Fn14 inh 20, TROY NFkB inh 6 and EBV LMP1 NFkB -1.
`Cc1cc2[nH]c3c4ccccc4nc(C)c3c2cc1C` gave PAX8 inh HTS 86*, EWS-Fli inh 61*, LGR2 inh -8, TWEAK-Fn14 inh -72, TROY NFkB inh 78* and EBV LMP1 NFkB -40.
Cc1ccc(/C=C/C(=O)NC2=NCCS2)cc1 was read as PAX8 inh HTS 29, EWS-Fli inh 50, LGR2 inh 72*, TWEAK-Fn14 inh 52*, TROY NFkB inh 29 and EBV LMP1 NFkB -11.
For C[C@@H](NC(=O)C[C@H]1CC[C@H]2[C@@H](COC[C@@H](O)CN2C)O1)c1ccccc1 the results were PAX8 inh HTS 1, EWS-Fli inh -1 and LGR2 inh 21.
For O=C(/C=C/c1ccccc1)Nc1scc(-c2ccccc2)c1C(=O)O the results were PAX8 inh HTS -58, EWS-Fli inh -78, LGR2 inh -10, TWEAK-Fn14 inh 52*, TROY NFkB inh 27 and EBV LMP1 NFkB 0.
O=C(C[C@H]1CC[C@H]2NC[C@H](O)COC[C@@H]2O1)NCc1ccc2c(c1)OCO2 was read as PAX8 inh HTS 1, EWS-Fli inh -16 and LGR2 inh -2.
Screening O=C(NCCc1ccccc1)c1cccc(N2CCCC2=O)c1 returned TWEAK-Fn14 inh 83*, TROY NFkB inh 62* and EBV LMP1 NFkB 26.
Screening COc1ccc(OCC(=O)Nc2ccc3c(c2)nc(CCN2CCC(C)CC2)n3C)cc1 returned PAX8 inh HTS 15, EWS-Fli inh -4, LGR2 inh -8, TWEAK-Fn14 inh 26, TROY NFkB inh -14 and EBV LMP1 NFkB 10.
CC(=O)c1cn(CCOc2cc(C)ccc2C)c2ccccc12 was read as PAX8 inh HTS 44, EWS-Fli inh 29, LGR2 inh 13, TWEAK-Fn14 inh 100*, TROY NFkB inh 0 and EBV LMP1 NFkB 0.
Screening C[C@@H]1CN([C@@H](C)CO)C(=O)c2cc(NS(=O)(=O)c3cccs3)ccc2O[C@@H](C)CCCCO[C@@H]1CN(C)C(=O)Nc1ccc(C(F)(F)F)cc1 returned PAX8 inh HTS 42, EWS-Fli inh 32 and LGR2 inh -5.
Screening C[C@H](NC(=O)C[C@@H]1CC[C@H](NC(=O)Cc2ccccn2)[C@@H](CO)O1)c1ccccc1 returned PAX8 inh HTS 28, EWS-Fli inh 4 and LGR2 inh 2.
Screening CCOc1ccc(N=Cc2c(O)c3ccccc3oc2=O)cc1 returned PAX8 inh HTS -19, LGR2 inh -41, TWEAK-Fn14 inh 5, TROY NFkB inh 29 and EBV LMP1 NFkB 0.
`CCCNC(=O)N1C[C@@H](O)COC[C@H]2O[C@H](CC(=O)N3CCCCC3)CC[C@@H]21` gave PAX8 inh HTS -5, EWS-Fli inh -6 and LGR2 inh 15.
O=C(N/N=C/c1ccc(O)cc1O)c1ccc(CN2C(=O)c3cccc4cccc2c34)cc1 was read as PAX8 inh HTS 67*, EWS-Fli inh 11, LGR2 inh 25, TWEAK-Fn14 inh -44, TROY NFkB inh -10 and EBV LMP1 NFkB 50*.
For Cc1cccc(-n2ncc3c(N(CCO)CCO)ncnc32)c1 the results were PAX8 inh HTS -104, EWS-Fli inh -92, TWEAK-Fn14 inh 88*, TROY NFkB inh -64 and EBV LMP1 NFkB -20.
`COc1ccc(/C=N/Nc2nnc(C)n2N)cc1OC` gave PAX8 inh HTS 19, EWS-Fli inh -6, LGR2 inh -7, TWEAK-Fn14 inh -24, TROY NFkB inh 32 and EBV LMP1 NFkB 60*.
Screening CC(C)NC(=O)Nc1cccc2c1O[C@H](CN(C)S(=O)(=O)c1cccs1)[C@H](C)CN([C@H](C)CO)C2=O returned EWS-Fli inh -6 and LGR2 inh -1.
For CCC(=O)N1[C@@H]2c3ccc(-c4ccccc4)c(=O)n3C[C@H]1[C@H](CO)[C@H]2C(=O)N1CCc2ccccc2C1 the results were EWS-Fli inh -1 and LGR2 inh -8.
`Cc1ccc2c(c1)-c1cc(C)ccc1C2=O` gave PAX8 inh HTS -1, EWS-Fli inh -11, LGR2 inh -3, TWEAK-Fn14 inh 64*, TROY NFkB inh -24 and EBV LMP1 NFkB -5.
COc1cc(C(=O)NC(=S)Nc2csc(-c3ccc(F)cc3)n2)cc(OC)c1OC was read as PAX8 inh HTS 0, EWS-Fli inh 8, LGR2 inh 10, TWEAK-Fn14 inh 10, TROY NFkB inh 56* and EBV LMP1 NFkB -2.
`Nn1c(SCC(=O)Nc2ccc(S(N)(=O)=O)cc2)nnc1-c1ccco1` gave PAX8 inh HTS 3, EWS-Fli inh 4, LGR2 inh 6, TWEAK-Fn14 inh 9, TROY NFkB inh 57* and EBV LMP1 NFkB 6.
For COc1ccc2cnn(CCOc3ccccc3)c(=O)c2c1OC the results were TWEAK-Fn14 inh 51*, TROY NFkB inh 33 and EBV LMP1 NFkB 11.
For Cc1ccc(NN2C(=O)C=CC2=O)cc1 the results were PAX8 inh HTS 14, LGR2 inh 7, TWEAK-Fn14 inh 53*, TROY NFkB inh 36 and EBV LMP1 NFkB 5.
Cc1ccc(-c2csc3nc[nH]c(=S)c23)cc1 was read as PAX8 inh HTS 5, LGR2 inh 17, TWEAK-Fn14 inh 26, TROY NFkB inh 12 and EBV LMP1 NFkB 16.

Assay outcomes from PubChem.
